From PubChem BioAssay (NCI) come the findings set out here.

Assay [1] in a line: NCI Yeast Anticancer Drug Screen. Data for the rad50 strain (AID 155).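 Also: 0% = growth of vehicle-only cultures of the same strain.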 The settings on record: S. cerevisiae rad50 strain growth inhibition, hits give high values. The gist of the method: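 Genetically altered yeast (DNA repair pathway); compound treatment; growth inhibition vs vehicle ctrl.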
Assay [2] can be described thus: NCI Yeast Anticancer Drug Screen. Data for the mec2-1 strain (AID 157). As to conditions: S. cerevisiae mec2-1 strain, hits give high values. The gist of the method:
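mec2-1 yeast strain, carrying an alteration in DNA damage repair or cell cycle control, was exposed to compounds; growth inhibition was measured relative to vehicle-treated controls.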

Assay [3] is described as follows: NCI Yeast Anticancer Drug Screen. Data for the sgs1 mgt1 strain (AID 161).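 Also: 0% = growth of cultures given vehicle only.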 As to conditions: S. cerevisiae sgs1 mgt1 strain, hits give high values. The gist of the method: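 Percent growth inhibition was derived by comparing compound-exposed mutant yeast with vehicle-exposed cultures. The strain carries alterations in DNA damage repair.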
Assay [4] in a line: NCI Yeast Anticancer Drug Screen. Data for the cln2 rad14 strain (AID 165).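 Also: 0% = growth equal to vehicle treated cultures.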 As to conditions: S. cerevisiae cln2 rad14 strain, hits give high values. The gist of the method:
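Yeast carrying cln2 and rad14 alterations (cell cycle control and DNA damage repair) were exposed to compounds. Growth inhibition was measured against vehicle-treated controls.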

The nature of assay [5]: NCI Yeast Anticancer Drug Screen. Data for the bub3 strain (AID 167). As to conditions: S. cerevisiae bub3 mutant strain, hits give high values. The gist of the method:
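Yeast carrying a defined mutation is treated with each compound, and growth is compared with that of vehicle-exposed cells to give inhibition.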

Assay [6] can be described thus: NCI Yeast Anticancer Drug Screen. Data for the mlh1 rad18 strain (AID 175). As to conditions: S. cerevisiae mlh1 rad18 strain growth inhibition, hits give high values. The gist of the method:
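Growth inhibition of the yeast strain was measured after compound exposure and expressed relative to vehicle-treated controls. The strain carries defined defects in DNA damage repair.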

[7] abbreviates: at 5.0 µM (retest, dose inferred, filed as 0.5).
The mark [8] stands for this setting: at 50.0 µM (retest, dose inferred, filed as 5.0).

The panel holds about 79,000 compounds, 15% with a hit somewhere; the sample as a whole holds those more often. Unmarked numbers belong to inactive results. The source made the active and inactive calls. Rule as the data show it: active = growth inhibition above about 70%; inactive = the rest.

For `O=C(NNc1nc(-c2ccccc2)cs1)Nc1ccccc1`, the growth inhibition in assay [1] (setting [7]) is 30%; in assay [1] (setting [8]) it was 54%; in assay [1] (at 50.0 µM), 77.2% (active); in assay [2] (setting [7]), 19%; in assay [2] (setting [8]), 44%; in assay [2] (at 50.0 µM), 90.1% (active). The growth inhibition in assay [3] (setting [7]) is 99% (active); in assay [3] (setting [8]), 98% (active); in assay [3] (at 50.0 µM) it was 88.5% (active); in assay [4] (setting [7]) it was 98% (active); in assay [4] (setting [8]) it was 97% (active); in assay [4] (at 50.0 µM) it was 23.6%. The growth inhibition in assay [5] (setting [7]) was 99% (active); in assay [5] (setting [8]), 97% (active); in assay [5] (at 50.0 µM), 83.8% (active); in assay [6] (setting [7]) it was 48%; in assay [6] (setting [8]), 66%; in assay [6] (at 50.0 µM), 75.1% (active).

With `c1ccc(N/N=C(/CC/C(=N\Nc2ccccc2)c2ccccc2)c2ccccc2)cc1`, the growth inhibition in assay [1] (setting [7]) was 6%; in assay [1] (setting [8]), 77% (active); in assay [1] (at 50.0 µM), 95.5% (active); in assay [2] (setting [7]) it was 4%; in assay [2] (setting [8]), 90% (active); in assay [2] (at 50.0 µM) it was 97% (active). Moreover, the growth inhibition in assay [3] (setting [7]) is -13%; in assay [3] (setting [8]), 82% (active); in assay [3] (at 50.0 µM), 97.2% (active); in assay [4] (setting [7]) it was -13%; in assay [4] (setting [8]), 81% (active); in assay [4] (at 50.0 µM), 47.8%. The growth inhibition in assay [5] (setting [7]) is -5%; in assay [5] (setting [8]), 89% (active); in assay [5] (at 50.0 µM), 95.9% (active); in assay [6] (setting [7]) it was 18%; in assay [6] (setting [8]), 92% (active); in assay [6] (at 50.0 µM), 97.5% (active).

Consider `O=C(C[n+]1ccc2ccccc2c1)c1ccc(-c2ccccc2)cc1`, for which the growth inhibition in assay [1] (setting [7]) was -5%; in assay [1] (setting [8]) it was 97% (active); in assay [1] (at 50.0 µM) it was 98.2% (active); in assay [2] (setting [7]), -2%; in assay [2] (setting [8]), 98% (active); in assay [2] (at 50.0 µM), 97.8% (active). For the same compound, the growth inhibition in assay [3] (setting [7]) is -3%; in assay [3] (setting [8]) it was 97% (active); in assay [3] (at 50.0 µM), 98% (active); in assay [4] (setting [7]) it was -4%; in assay [4] (setting [8]), 96% (active); in assay [4] (at 50.0 µM), 96.8% (active). Also, the growth inhibition in assay [5] (setting [7]) was -5%; in assay [5] (setting [8]) it was 98% (active); in assay [5] (at 50.0 µM) it was 98.5% (active); in assay [6] (setting [7]) it was -7%; in assay [6] (setting [8]), 98% (active); in assay [6] (at 50.0 µM) it was 97.8% (active).

As to `Nc1ccccc1OCC(O)CN1CCN(Cc2ccccc2)CC1` (stereo not given), the growth inhibition is -7% in assay [1] (setting [7]); 23% in assay [1] (setting [8]); 72.1% (active) in assay [1] (at 50.0 µM); -4% in assay [2] (setting [7]); 15% in assay [2] (setting [8]); 41% in assay [2] (at 50.0 µM). The growth inhibition in assay [3] (setting [7]) was -11%; in assay [3] (setting [8]), 42%; in assay [3] (at 50.0 µM) it was 75.6% (active); in assay [4] (setting [7]) it was -4%; in assay [4] (setting [8]), 17%; in assay [4] (at 50.0 µM), 16%. In addition, the growth inhibition was -1% in assay [5] (setting [7]); 9% in assay [5] (setting [8]); 23.9% in assay [5] (at 50.0 µM); 14% in assay [6] (setting [7]); 55% in assay [6] (setting [8]); 22.5% in assay [6] (at 50.0 µM).

As to `O=C1OCc2cccc3cccc1c23`, the growth inhibition in assay [1] (setting [7]) is 7%; in assay [1] (setting [8]), 84% (active); in assay [1] (at 50.0 µM), 88.5% (active); in assay [2] (setting [7]) it was 9%; in assay [2] (setting [8]) it was 43%; in assay [2] (at 50.0 µM), 38.6%. For the same compound, the growth inhibition in assay [3] (setting [7]) was 4%; in assay [3] (setting [8]), 29%; in assay [3] (at 50.0 µM), 70.3% (active); in assay [4] (setting [7]), 8%; in assay [4] (setting [8]) it was 38%; in assay [4] (at 50.0 µM), 36.5%. Moreover, the growth inhibition in assay [5] (setting [7]) was 11%; in assay [5] (setting [8]), 69%; in assay [5] (at 50.0 µM), 27.8%; in assay [6] (setting [7]), 5%; in assay [6] (setting [8]) it was 36%; in assay [6] (at 50.0 µM) it was 62%.

Take `COc1ccc(C(=O)Oc2c(Br)cc(Br)cc2Br)cc1`: the growth inhibition in assay [1] (setting [7]) is 4%; in assay [1] (setting [8]), -3%; in assay [1] (at 50.0 µM), 14.2%; in assay [2] (setting [7]) it was 3%; in assay [2] (setting [8]), -3%; in assay [2] (at 50.0 µM), 12.7%. The growth inhibition was 8% in assay [3] (setting [7]); 10% in assay [3] (setting [8]); 1.9% in assay [3] (at 50.0 µM); -1% in assay [4] (setting [7]); -30% in assay [4] (setting [8]); -6.5% in assay [4] (at 50.0 µM). For the same compound, the growth inhibition in assay [5] (setting [7]) was 7%; in assay [5] (setting [8]) it was 5%; in assay [5] (at 50.0 µM), 87.8% (active); in assay [6] (setting [7]), 1%; in assay [6] (setting [8]), 2%; in assay [6] (at 50.0 µM), 7.75%.

`O=C1N[C@H]2[C@H](CS[C@H]2CCCCC(=O)N(CCP(c2ccccc2)c2ccccc2)CCP(c2ccccc2)c2ccccc2)N1`: the growth inhibition was 2% in assay [1] (setting [7]); 41% in assay [1] (setting [8]); 59.4% in assay [1] (at 50.0 µM); 1% in assay [2] (setting [7]); 27% in assay [2] (setting [8]); 16.4% in assay [2] (at 50.0 µM). The growth inhibition in assay [3] (setting [7]) was 11%; in assay [3] (setting [8]) it was 47%; in assay [3] (at 50.0 µM), -5.85%; in assay [4] (setting [7]), 9%; in assay [4] (setting [8]), 23%; in assay [4] (at 50.0 µM), -18.8%. The growth inhibition in assay [5] (setting [7]) is 16%; in assay [5] (setting [8]), 34%; in assay [5] (at 50.0 µM) it was 7.8%; in assay [6] (setting [7]) it was -15%; in assay [6] (setting [8]) it was 8%; in assay [6] (at 50.0 µM), -26.7%.

Regarding `CCOC(=O)C(=O)Nc1ccc(Cl)cc1Cl`, the growth inhibition is -12% in assay [1] (setting [7]); -1% in assay [1] (setting [8]); -1.5% in assay [1] (at 50.0 µM); -12% in assay [2] (setting [7]); -5% in assay [2] (setting [8]); -10.3% in assay [2] (at 50.0 µM). Moreover, the growth inhibition in assay [3] (setting [7]) was -1%; in assay [3] (setting [8]) it was -2%; in assay [3] (at 50.0 µM), -2.25%; in assay [4] (setting [7]), 14%; in assay [4] (setting [8]), 34%; in assay [4] (at 50.0 µM), -1.75%. The growth inhibition in assay [5] (setting [7]) is 10%; in assay [5] (setting [8]) it was -10%; in assay [5] (at 50.0 µM), 10.6%; in assay [6] (setting [7]) it was 1%; in assay [6] (setting [8]), 7%; in assay [6] (at 50.0 µM) it was 19.1%.

Regarding `COc1ccc(-c2cscc2N)cc1`, the growth inhibition in assay [1] (setting [7]) was -7%; in assay [1] (setting [8]), 72% (active); in assay [1] (at 50.0 µM), 67.5%; in assay [2] (setting [7]), -15%; in assay [2] (setting [8]) it was 46%; in assay [2] (at 50.0 µM), 87.2% (active). The growth inhibition in assay [3] (setting [7]) is -9%; in assay [3] (setting [8]), 38%; in assay [3] (at 50.0 µM), 51.9%; in assay [4] (setting [7]), -6%; in assay [4] (setting [8]), 89% (active); in assay [4] (at 50.0 µM), 46.1%. Moreover, the growth inhibition in assay [5] (setting [7]) is -19%; in assay [5] (setting [8]) it was 91% (active); in assay [5] (at 50.0 µM), 92.2% (active); in assay [6] (setting [7]) it was -1%; in assay [6] (setting [8]) it was 56%; in assay [6] (at 50.0 µM), 89% (active).

Turning to `O=C(O)Cc1nc2ccccc2[nH]1`, the growth inhibition is 1% in assay [1] (setting [7]); 95% (active) in assay [1] (setting [8]); 25.9% in assay [1] (at 50.0 µM); 9% in assay [2] (setting [7]); 70% (active) in assay [2] (setting [8]); 51.2% in assay [2] (at 50.0 µM). Also, the growth inhibition in assay [3] (setting [7]) was 14%; in assay [3] (setting [8]), 99% (active); in assay [3] (at 50.0 µM), 2.85%; in assay [4] (setting [7]), 0%; in assay [4] (setting [8]), 34%; in assay [4] (at 50.0 µM), 14.8%. Also, the growth inhibition in assay [5] (setting [7]) was 1%; in assay [5] (setting [8]), 98% (active); in assay [5] (at 50.0 µM), -3.2%; in assay [6] (setting [7]) it was 2%; in assay [6] (setting [8]) it was 99% (active); in assay [6] (at 50.0 µM), 3.05%.
